Assay results published in the supplement of paper PMC10646978.
± gives the standard deviation.

Key:
Details in all cases: modulator concentration 10 µM
[1] = test system: RAW-Dual (murine macrophage reporter line); experiment: NF-kB reporter (SEAP) activity fold change vs agonist alone; higher = enhanced NF-kB activity
Procedure, shortened: (§1)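 RAW-Dual murine macrophage reporter cells were seeded at 50 000 per well in 384-well plates and pre-incubated 1 hour at 37 °C with compound pin-transferred to 10 μM final. After 1 hour, a PRR agonist was added and cells incubated overnight. Supernatant NF-κB (SEAP, QUANTI-Blue, 620 nm absorbance) and IRF (Lucia luciferase, QUANTI-Luc, luminescence) signals were divided by the mean agonist-only control on the same plate to give fold change. Two replicate plates were averaged, with errors by propagation.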

[2] = test system: RAW-Dual (murine macrophage reporter line); experiment: IRF reporter (Lucia luciferase) activity fold change vs agonist alone; higher = enhanced IRF activity
Procedure, shortened: as §1

[3] = test system: RAW-Dual (murine macrophage reporter line); experiment: viability score (confluency relative to resting cells, overnight) (fraction); higher = more viable, active = viable (0.7 or more)
Procedure, shortened: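 RAW-Dual macrophages in 384-well plates were treated overnight with compound at 10 μM final. IncuCyte imaging recorded confluency, and IncuCyte software built two confluency masks across every imaged well. The viability score expresses confluency relative to resting cells and was judged against a cutoff, which a compound met only if both masks exceeded 70% of resting cells.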

[4] = agonist: CpG ODN 1826 0.5 ug/mL

SMILES | NF-kB reporter [1, 4] | NF-kB reporter ([1]; agonist: LPS 0.1 ug/mL) | NF-kB reporter ([1]; agonist: MPLA […]) | IRF reporter ([2]; agonist: 3'3'-cGAMP 10 ug/mL) | IRF reporter ([2]; agonist: LPS 0.1 ug/mL) | IRF reporter ([2]; agonist: MPLA […]) | viability score [3]
CCOC(N)=O | 0.962 ± 0.13 | 1.09 ± 0.24 | 0.948 ± 0.068 | 0.927 ± 0.057 | 1.32 ± 0.28 | 1.02 ± 0.14 | 1.01 (active)
Br.O=S(=O)(c1ccc(-c2csc(Nc3ccc(Br)cc3)n2)cc1)N1CCCCC1 | 0.859 ± 0.072 | 1.08 ± 0.088 | 0.988 ± 0.034 | 0.938 ± 0.16 | 1.01 ± 0.042 | 0.926 ± 0.11 | 1 (active)
CC(=O)N(C1=C(Nc2ccccc2)C(=O)c2ccccc2C1=O)c1ccccc1 | 2.44 ± 0.19 | 1.52 ± 0.098 | 2.64 ± 0.16 | 2.12 ± 0.063 | 5.77 ± 0.43 | 3.69 ± 0.39 | 0.334 (inactive)
CCOc1ccc(NC(=O)CC2Nc3cccc4cccc(c34)NC2=O)cc1 (stereo not drawn) | 0.91 ± 0.066 | 1.01 ± 0.067 | 0.926 ± 0.077 | 0.884 ± 0.049 | 1.31 ± 0.083 | 1.25 ± 0.34 | 0.926 (active)
CCN1CCN(Cc2c(O)ccc3c2OC(=Cc2ccc(C)cc2)C3=O)CC1 | 1.05 ± 0.078 | 1.03 ± 0.14 | 1.2 ± 0.028 | 0.945 ± 0.058 | 0.967 ± 0.12 | 1.06 ± 0.13 | 0.995 (active)
CC(=O)N1CCC(C(=O)N2CCOCC2CN(C)C)CC1.O=CO (stereo not drawn) | 0.979 ± 0.11 | 1.08 ± 0.17 | 0.924 ± 0.064 | 0.992 ± 0.08 | 1.13 ± 0.089 | 1.06 ± 0.082 | 0.992 (active)
COc1ccc(C(=O)OCCCN2C(=O)c3ccccc3C2=O)cc1 | 0.926 ± 0.15 | 0.986 ± 0.093 | 0.916 ± 0.071 | 0.967 ± 0.036 | 1.26 ± 0.13 | 1.41 ± 0.2 | 1 (active)
Cc1cc2c(cc1S(N)(=O)=O)S(=O)(=O)CCC2 | 1.02 ± 0.094 | 1.03 ± 0.085 | 0.997 ± 0.022 | 1 ± 0.11 | 0.95 ± 0.044 | 0.891 ± 0.14 | 1 (active)
COc1cc2nc(N(C)CCCNC(=O)C3CCCO3)nc(N)c2cc1OC.Cl (stereo not drawn) | 0.585 ± 0.096 | 0.838 ± 0.14 | 0.958 ± 0.056 | 0.382 ± 0.26 | 0.996 ± 0.22 | 1.09 ± 0.2 | 0.996 (active)
COc1ccc(-c2oc3ccc(OC)cc3c2C(=O)Nc2ccccc2C)cc1 | 0.917 ± 0.047 | 1.17 ± 0.092 | 0.959 ± 0.073 | 1 ± 0.055 | 1.1 ± 0.073 | 1.12 ± 0.11 | 1 (active)
COc1cccc(CCNC(=O)CC2CSc3nc4c(c(=O)n32)CCCC4)c1 (stereo not drawn) | 1.22 ± 0.069 | 1.07 ± 0.083 | 1.05 ± 0.096 | 0.886 ± 0.034 | 1.06 ± 0.052 | 1.13 ± 0.11 | 0.996 (active)
O=S(=O)(Nc1nc2ccccc2n2nnnc12)c1ccc(F)cc1 | 1.01 ± 0.1 | 1.03 ± 0.068 | 0.934 ± 0.067 | 0.865 ± 0.021 | 1.21 ± 0.15 | 0.964 ± 0.25 | 1.01 (active)
O=C1NC(=O)C(=Cc2ccc(-c3cccc(Cl)c3)o2)S1 | 0.774 ± 0.36 | 0.761 ± 0.064 | 0.776 ± 0.064 | 0.747 ± 0.032 | 1.13 ± 0.14 | 1.2 ± 0.16 | 0.943 (active)
O=C(c1ccc(F)cc1)N(C1CCCCC1)C1CCCCC1 | 0.68 ± 0.053 | 0.921 ± 0.067 | 1.07 ± 0.1 | 0.959 ± 0.033 | 1.28 ± 0.14 | 1.4 ± 0.22 | 1.02 (active)
O=C(NCCCO)C(=O)Nc1ccccc1F | 0.815 ± 0.07 | 0.894 ± 0.045 | 1 ± 0.099 | 0.968 ± 0.062 | 1.39 ± 0.08 | 1.46 ± 0.14 | 1 (active)
O=S(=O)(Nc1ccnc2ccccc12)c1ccccc1 | 0.928 ± 0.075 | 0.88 ± 0.066 | 0.936 ± 0.088 | 0.858 ± 0.03 | 1.12 ± 0.11 | 1.15 ± 0.19 | 1.03 (active)
O=c1c(O)c(-c2cc(O)c(O)c(O)c2)oc2cc(O)cc(O)c12 | 1.51 ± 0.41 | 0.772 ± 0.04 | 0.968 ± 0.064 | 0.582 ± 0.035 | 0.894 ± 0.23 | 1.01 ± 0.21 | 0.908 (active)
C=CCN1CCCC1CNC(=O)c1cc2nn[nH]c2cc1OC.Cl (stereo not drawn) | 0.987 ± 0.2 | 1.05 ± 0.16 | 0.962 ± 0.14 | 0.917 ± 0.045 | 1.3 ± 0.31 | 0.93 ± 0.07 | 0.999 (active)
CN(c1ccccc1)c1nnc(C(C)(C)C)c(=O)[nH]1 | 1.05 ± 0.079 | 0.951 ± 0.076 | 1.01 ± 0.048 | 1.03 ± 0.039 | 0.908 ± 0.11 | 0.863 ± 0.24 | 0.994 (active)
COc1ccc(NC(=O)c2nn(-c3ccc(F)cc3)cc2OC)cc1OC | 1.07 ± 0.12 | 1.14 ± 0.094 | 0.889 ± 0.04 | 0.976 ± 0.07 | 1.23 ± 0.12 | 1.13 ± 0.24 | 0.976 (active)
O=C(Nc1nc(CC(=O)N2CCOCC2)cs1)c1ccccc1 | 1.02 ± 0.073 | 1.02 ± 0.09 | 0.941 ± 0.14 | 0.995 ± 0.053 | 1.24 ± 0.087 | 1.29 ± 0.1 | 1.01 (active)
Cc1cc(-c2ccc(NC(=O)c3ccc([N+](=O)[O-])cc3)c(C)c2)ccc1NC(=O)c1ccc([N+](=O)[O-])cc1 | 0.994 ± 0.067 | 0.988 ± 0.06 | 0.928 ± 0.064 | 0.966 ± 0.057 | 1.26 ± 0.08 | 1.15 ± 0.27 | 0.999 (active)
CCN(CC)CC#CC(OC)(c1ccccc1)c1ccccc1.Cl | 0.356 ± 0.088 | 0.414 ± 0.063 | 0.47 ± 0.082 | 0.549 ± 0.019 | 1.16 ± 0.16 | 1.29 ± 0.23 | 0.148 (inactive)
Cc1ccc2oc(-c3cccc(NC(=O)C(C)C)c3C)nc2c1 | 0.792 ± 0.062 | 0.908 ± 0.068 | 0.972 ± 0.094 | 0.848 ± 0.04 | 1.16 ± 0.068 | 1.33 ± 0.13 | 1.01 (active)
